# Only some compounds are listed: those with a hit (about 12% of all), similar ones and a draw of the others.
# Ins promoter up = insulin promoter activators in MIN6 cells, imaging, high-content screening, mouse beta cells; z-score at 5 µM; hit rate 0.3% among 190,000; AID 1625, 2009; MIN6 insulin promoter-GFP reporter; hits give high values;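 active = z-score above 3 at 5 µM with at least 500 cells counted in the well; inconclusive = wells under 500 cells, flagged as cytotoxic or low count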
# L major viab = Leishmania major promastigote growth inhibition, primary screen. AID 1063, 2008. inhibition, % at 10 µM. Leishmania major promastigotes, resazurin fluorescence viability. hit rate 9% among 200,000; in the data active = inhibition above about 50%;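 also: promastigotes grown with compound for 44 hours at 28 °C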
# ROMK mod = ROMK potassium channel modulators, primary screen, cell-based, thallium flux, MLSMR library; Tet-inducible ROMK, thallium flux fluorescence; actives lie on both sides; hit rate 2% among 130,000; B-score at 10 µM; AID 1918, 2009; ATP-sensitive inward rectifier potassium channel 1 (Homo sapiens), P48048;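 active = signal ratio slope over the read window, or its plate-corrected B-score, at least 3 SD from the plate mean, either direction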;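 also: B-score of the F/F0 ratio slope over 7 to 12 s after thallium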
# WT yeast gro inh = growth inhibition of WT strain, primary screen, mitochondrial fusion inhibitor project, WT and mutant strains, chemical genetic; hit rate 2.1% among 190,000; mitochondrial fusion phenotypic screen; inhibition, % at 10 µM; in the data active = inhibition above about 58%; tested in S. cerevisiae
# Insulin prom inh = inhibitors of insulin promoter-driven GFP, primary screen, imaging, TRM-6 cells (human fetal islet line), eGFP reporter, cell count; reporter expression induced with tamoxifen; inhibition, % at 2 µM; AID 1273, 2008; hit rate 0.9% among 130,000;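 active = inhibition above the mean plus 3 SD, with well images judged a real hit on visual review, cut at about 60% in these data, passing the limit was not always enough; inconclusive = inhibition over the cutoff but images rejected on review; inactive = inhibition not above the cutoff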
# Cl transport mod = KCC2 cotransporter modulators, thallium flux, primary screen, cell-based, HEK293 KCC2, FluoZin-2 fluorescence, MLSMR; Solute carrier family 12 member 5 (Homo sapiens), Q9H2X9; KCC2 cells, thallium flux FluoZin-2 fluorescence; B-score of Tl+ flux slope (higher = more flux/activation; lower = inhibition) at 10 µM; hit rate 2.2% among 190,000;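 active = thallium flux slope and its plate-corrected score both differing from the plate sample mean at a set confidence after two filtering rounds, in either direction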;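 also: slope of fluorescence scaled to starting intensity during 10 to 20 s after thallium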
# Target sequence (Q9H2X9 whole entry, looked up): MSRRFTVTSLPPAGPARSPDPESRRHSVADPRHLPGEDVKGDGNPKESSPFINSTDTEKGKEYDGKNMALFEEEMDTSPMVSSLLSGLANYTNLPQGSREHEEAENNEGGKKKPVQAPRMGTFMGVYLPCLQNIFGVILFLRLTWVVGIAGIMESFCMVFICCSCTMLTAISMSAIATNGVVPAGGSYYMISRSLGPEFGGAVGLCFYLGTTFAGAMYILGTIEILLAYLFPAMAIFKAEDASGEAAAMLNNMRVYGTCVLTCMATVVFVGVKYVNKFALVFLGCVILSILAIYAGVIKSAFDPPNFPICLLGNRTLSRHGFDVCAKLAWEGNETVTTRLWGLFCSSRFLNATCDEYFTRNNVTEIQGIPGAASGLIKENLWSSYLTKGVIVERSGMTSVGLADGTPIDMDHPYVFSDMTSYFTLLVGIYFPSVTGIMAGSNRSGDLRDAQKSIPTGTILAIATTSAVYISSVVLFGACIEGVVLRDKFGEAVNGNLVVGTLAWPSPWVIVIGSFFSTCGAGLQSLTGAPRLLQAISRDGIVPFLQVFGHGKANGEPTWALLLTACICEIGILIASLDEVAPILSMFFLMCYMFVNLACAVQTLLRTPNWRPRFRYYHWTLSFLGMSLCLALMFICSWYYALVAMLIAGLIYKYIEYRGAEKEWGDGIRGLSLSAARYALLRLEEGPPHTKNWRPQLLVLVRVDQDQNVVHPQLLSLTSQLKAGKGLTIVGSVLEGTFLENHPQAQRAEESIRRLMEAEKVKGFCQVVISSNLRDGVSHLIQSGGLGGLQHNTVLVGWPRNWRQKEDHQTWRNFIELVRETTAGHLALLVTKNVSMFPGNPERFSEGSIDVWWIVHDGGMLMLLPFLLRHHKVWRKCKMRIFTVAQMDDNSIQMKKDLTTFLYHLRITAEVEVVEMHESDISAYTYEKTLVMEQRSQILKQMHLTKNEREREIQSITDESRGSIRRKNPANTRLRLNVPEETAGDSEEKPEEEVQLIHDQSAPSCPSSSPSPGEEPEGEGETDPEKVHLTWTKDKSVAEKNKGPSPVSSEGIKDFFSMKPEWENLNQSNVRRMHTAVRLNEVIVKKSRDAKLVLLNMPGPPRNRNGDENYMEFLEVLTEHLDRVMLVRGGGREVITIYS
# ROMK retest = ROMK channel modulator hit retest, confirmation, cell-based, thallium flux, duplicate, resupplied hits | normalized thallium flux (F/F0 slope) at 10 µM | fluorescence ratio; hits give low values | hit rate 54% among 3,000 | shares compounds with ROMK mod | AID 1917, 2009;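 active = Flux at 10 µM at least 3 SD below or above vehicle control mean in one or both replicates; inconclusive = no clear call, values can overlap the other calls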
# * = called active by the depositor; i = inactive; u = inconclusive; x = no result shown.
SMILES,Ins promoter up,L major viab,ROMK mod,WT yeast gro inh,Insulin prom inh,Cl transport mod,ROMK retest
O=C(CSCc1ccc(F)cc1)NCc1ccc(F)cc1,-0.84,-9,3*,7,0,-1.2,0.079
COc1ccc(C/C(O)=C(\C#N)c2nc3ccccc3s2)cc1,0.09,-15,-3.1*,17,-112,-1.1,0.06*
CC(=O)c1cc2c(cc1NC(=O)c1cc3nc(C(C)C)cc(C(F)(F)F)n3n1)OCO2,-0.32,-7,x,0,x,x,0.075
COc1ccc(NC(=O)C(c2cc3c(cc2[N+](=O)[O-])OCO3)N(C)C)cc1 (stereo not given),-0.04,-2,-0.25,-17,0,-0.35,x
Cn1ncc(C(N)=O)c1NC(=S)NC(=O)c1ccc(Br)o1,0.21,1,1*,17,x,0.33,0.081
O=C(/C=C/c1ccc(Cl)cc1)c1cccnc1,0.14,100*,-8.1*,10,45,-0.1,0.043*
Clc1ccc(C2=C3CCCCn4c(-c5ccccc5)c[n+](c43)C2)cc1,x,100*,x,1,-8,1.1,0.064*
CCOc1ccc(-c2nn(-c3ccccc3)cc2/C=C2\SC(=S)N(C3CCS(=O)(=O)C3)C2=O)cc1 (stereo not given),-0.99,15,-5.4*,14,11,-0.92,0.049*
O=C(NCC1CCCO1)C1CCCN(c2ncccn2)C1 (stereo not given),0.05,0,x,-4,-12,0.44,0.076
CSc1nc2ccc(S(=O)(=O)NC3CCCCC3)cc2s1,0.41,1,-2.4*,23,14,x,u
CCOC(=O)c1ccc(N2C(=O)CC(Sc3nnc(C)s3)C2=O)cc1 (stereo not given),-0.58,-2,-0.076,35,x,-0.018,x
CN(C)c1ccc(/C=C2\CCC/C(=C\c3ccccc3)C2=O)cc1,x,49,x,0,-120,-0.44,u
CCOC(=O)c1c(C)nc2sc3c(=O)[nH]cnc3c2c1-c1ccc(OC)cc1,-0.42,4,1.1,-5,-108,0.04,x
Cc1cccc(N2C(=S)NC3c4ccccc4OC2(C)C3C(=O)N(C)C)c1 (stereo not given),x,26,-4.4*,14,36,0.28,0.064*
CC1(C)CC(O)C(C)(C)N1O (stereo not given),2.2,-2,0.77,-4,x,x,x
COc1ccc(CNC(=O)c2csc(Cc3ccccc3)n2)cc1,-0.11,-1,x,18,20,x,0.074
Cc1cccc(C)c1-n1c(C)cc(/C=N/NC(N)=S)c1C,0.53,97*,2.8*,54,3,-0.42,0.081
CCC(C)(C)n1nnnc1CN(Cc1ccco1)Cc1cc2cc3c(cc2[nH]c1=O)OCO3,x,-3,x,-1,-67,-0.26,x
O=c1[nH]c(NCCCO)nc2c1C1(CCCC1)Cc1ccccc1-2,-0.33,-3,-3.4*,9,30,-1.4,0.057*
CCc1ccc(C(=O)OCC(=O)c2c(N)n(CC(C)C)c(=O)n(C)c2=O)cc1,-1.3,-3,-11*,14,10,x,0.082
CCCCOc1ccc(C(=O)N/C(=C/C=C/c2ccccc2)C(=O)O)cc1,x,-3,0.44,-14,20,-0.34,x
COc1ccc(OCc2cccc(C(=O)NN)c2)cc1,0.04,-9,x,-9,0,-0.5,x
N#C/C(=C\c1cn(-c2ccccc2)nc1-c1cc2ccccc2o1)c1nc2ccccc2[nH]1,1.7,7,-3.5*,-6,-30,i,0.048*
COC(=O)/C=C1/SC(=NC(=O)c2ccc(F)cc2)NC1=O,-0.04,x,x,x,x,0.84,0.048*
CCCC(C(=O)NCc1ccco1)N(C(=O)CNS(=O)(=O)c1ccccc1)c1ccccc1OC (stereo not given),-0.12,37,-4.2*,-9,x,x,0.058*
COc1ccc(C(=O)Nc2ccccc2C(=O)O)cc1NC(=O)C(c1ccccc1)c1ccccc1,-0.1,x,x,x,x,-1.5,x
Oc1ccc(-c2n[nH]c(=S)n2-c2ccc3c(c2)OCCO3)cc1,-0.4,0,0.85,2,17,-0.019,x
CCOC(=O)C1(Cc2ccccc2)CCN(Cc2cn(CC(=O)OC)c3ccccc23)CC1,0.39,26,-3.3*,18,x,0.88,0.055*
CC1CCN(S(=O)(=O)c2ccc(Cl)cc2Br)CC1,-0.03,4,x,25,x,-0.13,x
CN1CCN(S(=O)(=O)c2ccc3c(c2)OCCO3)CC1,0.14,-5,2.1,7,-25,1.2,x

# Screening data (PubChem BioAssay)
